The panel holds about 83,000 compounds, 20% with a hit somewhere; the sample as a whole holds those more often.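 Method: cells in 96-well plates; compound added at one concentration; 48 h incubation; percent growth measured; values under 10 scored active.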 Activity calls are given as the source filed them.
How the values were obtained:
Assay in all cases: NCI-60 one-dose screen, 48 h (100 = growth as untreated, 0 = no growth, -100 = all killed)
Conditions in all cases: 10 µM unless noted
SR leukemia = test system: SR leukemia
RPMI-8226 leukemia = test system: RPMI-8226 leukemia
OVCAR-8 ovarian = test system: OVCAR-8 ovarian
OVCAR-5 ovarian = test system: OVCAR-5 ovarian
OVCAR-4 ovarian = test system: OVCAR-4 ovarian
SK-OV-3 ovarian = test system: SK-OV-3 ovarian
IGROV1 ovarian = test system: IGROV1 ovarian
OVCAR-3 ovarian = test system: OVCAR-3 ovarian
HS 578T breast = test system: HS 578T breast
NCI/ADR-RES ovarian = test system: NCI/ADR-RES ovarian

Measured: growth

CC(C)C[C@H](NC(=O)CNC(=O)C[C@H]1O[C@@H]2OC3(C)CC[C@H]4[C@H](C)CC[C@@H]([C@H]1C)[C@@]24O3)B(O)O
active: SR leukemia 9.06% | RPMI-8226 leukemia -11% | OVCAR-8 ovarian 4.17% | OVCAR-5 ovarian -32.6% | OVCAR-3 ovarian -33.1% | HS 578T breast -5.03%
inactive: OVCAR-4 ovarian 18.9% | SK-OV-3 ovarian 25.7% | IGROV1 ovarian 10.7% | NCI/ADR-RES ovarian 92.6%

COc1cc(CNC(=O)C[C@H](C)CCC=C(C)C)ccc1OCc1cn(-c2ccc(Br)cc2)nn1
inactive: SR leukemia 63.8% | RPMI-8226 leukemia 69.3% | OVCAR-8 ovarian 47.5% | OVCAR-5 ovarian 105% | OVCAR-4 ovarian 49.5% | SK-OV-3 ovarian 64% | IGROV1 ovarian 89.9% | OVCAR-3 ovarian 105% | HS 578T breast 73.8% | NCI/ADR-RES ovarian 52.1%

O=C(Nc1ccc(-c2ccc3c(c2)NC(=O)/C3=C\c2ccc[nH]2)cc1)Nc1cccc(Cl)c1
active: SR leukemia 6.39% | OVCAR-8 ovarian -34.5% | OVCAR-5 ovarian -68.3% | OVCAR-4 ovarian 6.87% | SK-OV-3 ovarian 3.23% | IGROV1 ovarian -62.2% | OVCAR-3 ovarian 2.44% | NCI/ADR-RES ovarian -37.9%
inactive: RPMI-8226 leukemia 18.2% | HS 578T breast 21.9%

N#CC1=C(c2ccco2)Nc2c(c(-c3ccccc3)nn2-c2ccccc2)C12C(=O)Nc1ccc(Br)cc12 (stereo not given)
inactive: SR leukemia 31.9% | RPMI-8226 leukemia 47.8% | OVCAR-8 ovarian 25% | OVCAR-5 ovarian 74.9% | OVCAR-4 ovarian 41.6% | SK-OV-3 ovarian 80% | IGROV1 ovarian 67% | OVCAR-3 ovarian 42.5% | NCI/ADR-RES ovarian 29.9%
active: HS 578T breast 6.01%

COC(=O)c1c(C(=O)OC)c2ccc3c4ccccc4ccc3n2c1C(=O)OC
inactive: SR leukemia 94.6% | RPMI-8226 leukemia 104% | OVCAR-8 ovarian 107% | OVCAR-5 ovarian 106% | OVCAR-4 ovarian 100% | SK-OV-3 ovarian 109% | IGROV1 ovarian 114% | OVCAR-3 ovarian 75.8% | HS 578T breast 92.7% | NCI/ADR-RES ovarian 112%

Cc1ccc(C(=O)Nc2ccc(-n3ccnc3)c(C(F)(F)F)c2)cc1C#Cc1cnc2cccnn12
active: RPMI-8226 leukemia -4.27% | HS 578T breast -7.38%
inactive: SR leukemia 13.8% | OVCAR-8 ovarian 18.6% | OVCAR-5 ovarian 39.8% | OVCAR-4 ovarian 13.6% | SK-OV-3 ovarian 48% | IGROV1 ovarian 20% | OVCAR-3 ovarian 45.4% | NCI/ADR-RES ovarian 24.7%

COc1cc(C2CC(c3cc(OC)c(OC)c(OC)c3)=Nc3c(N)nc(N)nc3N2)ccc1Oc1nc(Nc2ccc(F)cc2)nc(N(C)C)n1 (stereo not given)
active: SR leukemia -7.88%
inactive: RPMI-8226 leukemia 33.9% | OVCAR-8 ovarian 59% | OVCAR-5 ovarian 105% | OVCAR-4 ovarian 49.2% | SK-OV-3 ovarian 107% | IGROV1 ovarian 70.8% | OVCAR-3 ovarian 74.2% | HS 578T breast 48.2% | NCI/ADR-RES ovarian 66.4%

Cc1ccc(C(C(=O)NC2CCCCC2)N(Cc2ccccc2Cl)C(=O)c2ccc(CN3CCOCC3)o2)o1 (stereo not given)
inactive: SR leukemia 103% | RPMI-8226 leukemia 80.4% | OVCAR-8 ovarian 104% | OVCAR-5 ovarian 99.8% | OVCAR-4 ovarian 96.8% | SK-OV-3 ovarian 112% | IGROV1 ovarian 92.5% | OVCAR-3 ovarian 110% | HS 578T breast 86% | NCI/ADR-RES ovarian 87.5%

COc1ccc2[nH]c(=O)cc(-n3ncc(C(=O)/C=C/c4cc(OC)c(OC)c(OC)c4)c3C)c2c1
inactive: OVCAR-8 ovarian 14.5% | OVCAR-4 ovarian 36.5% | HS 578T breast 57.3%
active: SR leukemia -11.8% | RPMI-8226 leukemia -45.2% | OVCAR-5 ovarian -26.3% | SK-OV-3 ovarian 6.3% | IGROV1 ovarian -0.815% | OVCAR-3 ovarian -34.6% | NCI/ADR-RES ovarian 7.59%

COc1cccc(-c2ccc(/C=N/NC(=O)c3[nH]c4ccc(Br)cc4c3-c3ccccc3)s2)c1
active: SR leukemia 6.57% | RPMI-8226 leukemia -22.9% | OVCAR-8 ovarian 0.0466% | OVCAR-5 ovarian -5.23% | IGROV1 ovarian 8.09% | OVCAR-3 ovarian -40.5% | NCI/ADR-RES ovarian -50.1%
inactive: OVCAR-4 ovarian 31.7% | SK-OV-3 ovarian 22.1% | HS 578T breast 17.8%

CC(C)(C)OC(=O)N1C/C(=C\c2ccc(F)cc2)C(=O)/C(=C/c2ccc(F)cc2)C1
active: SR leukemia -11.1% | RPMI-8226 leukemia -15.4% | OVCAR-8 ovarian -68.3% | OVCAR-5 ovarian -81.9% | OVCAR-4 ovarian -9.66% | SK-OV-3 ovarian 0.0941% | IGROV1 ovarian -56.8% | OVCAR-3 ovarian -90% | HS 578T breast -6.73% | NCI/ADR-RES ovarian -56.8%

Cc1ccc(C2CC(c3ccc(NC(=O)Nc4ccccc4)cc3)=NN2c2ccc(S(N)(=O)=O)cc2)cc1 (stereo not given)
active: SR leukemia -12.7% | RPMI-8226 leukemia -11.5% | OVCAR-8 ovarian -46.2% | OVCAR-5 ovarian -95.4% | OVCAR-4 ovarian -87.6% | SK-OV-3 ovarian -77.6% | IGROV1 ovarian -93.5% | OVCAR-3 ovarian -75.8% | HS 578T breast -28.7% | NCI/ADR-RES ovarian -66.9%

OCCn1cc(-c2nc3ccc4[nH]ncc4c3c3c2CCCC3)cn1
inactive: RPMI-8226 leukemia 31.4% | OVCAR-8 ovarian 44.7% | OVCAR-5 ovarian 97.8% | OVCAR-4 ovarian 64.2% | SK-OV-3 ovarian 14.6% | IGROV1 ovarian 52% | OVCAR-3 ovarian 58.8% | HS 578T breast 21.6% | NCI/ADR-RES ovarian 76.8%
active: SR leukemia -3.53%

CC(Nc1ncnc2ccc(-c3ccc4oc(N)nc4c3)cc12)c1ccccc1 (stereo not given)
active: SR leukemia -53.7% | RPMI-8226 leukemia -17.9% | OVCAR-8 ovarian -40.7% | OVCAR-4 ovarian -85.8% | SK-OV-3 ovarian -22.2% | IGROV1 ovarian -77.5% | OVCAR-3 ovarian -19.5% | HS 578T breast -31.7% | NCI/ADR-RES ovarian -18.7%
inactive: OVCAR-5 ovarian 25.4%

COc1ccc(C(=O)c2cc(C(C)=O)c3c(C)cc(C)cn23)cc1
inactive: SR leukemia 31.8% | RPMI-8226 leukemia 67.7% | OVCAR-8 ovarian 18.4% | OVCAR-5 ovarian 80.5% | OVCAR-4 ovarian 49.8% | SK-OV-3 ovarian 29.1% | IGROV1 ovarian 80.8% | OVCAR-3 ovarian 43.9% | HS 578T breast 43.4% | NCI/ADR-RES ovarian 35%

O=CNc1cccc(-n2cnc3cc(-c4ccc(O)cc4)ccc32)c1
inactive: SR leukemia 33.8% | RPMI-8226 leukemia 24.3% | OVCAR-8 ovarian 31.6% | OVCAR-5 ovarian 68.7% | OVCAR-4 ovarian 65.4% | SK-OV-3 ovarian 28.4% | IGROV1 ovarian 44.3% | OVCAR-3 ovarian 26.8% | HS 578T breast 24.4% | NCI/ADR-RES ovarian 12.1%
